# Data taken from the supplement of paper PMC6555819.
# Tests used:
# Test in all cases: PBM binding z-score (relative to random genomic background probes); higher = stronger binding; sequences stand for … in GC…GCGATTGACAGCGTAGAATGAAGG
# [1] = tested on: PPARg:RXRa DBDmut IVT, anti-RXR (DBD mutation: RXRa K156A/R161A, NR concentration 270 nM, RXRa partner concentration 90 nM)
# Procedure, shortened: (§1)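 Regression normalization was applied to scanned fluorescence from custom Agilent 4×180K protein-binding microarrays. Before scanning, arrays were incubated 1 h with ligand-free nuclear receptor dimers, and binding was detected with antibodies against each partner (one per run). Binding z-scores use the random background probes as reference.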
# [2] = tested on: PPARg:RXRa IVT, anti-PPARg (NR concentration 270 nM, RXRa partner concentration 90 nM)
# Procedure, shortened: as §1
# [3] = tested on: PPARg DBDmut:RXRa IVT, anti-PPARg (DBD mutation: PPARg1 K132A/R137A, NR concentration 270 nM, RXRa partner concentration 90 nM)
# Procedure, shortened: as §1
# [4] = tested on: PPARg DBDmut IVT, anti-PPARg (DBD mutation: PPARg1 K132A/R137A, NR concentration 270 nM)
# Procedure, shortened: as §1
# [5] = tested on: PPARg homodimer (NR concentration 180 nM)
# Procedure, shortened: as §1
# [6] = tested on: PXR:RXRa (NR concentration 270 nM, RXRa partner concentration 90 nM)
# Procedure, shortened: as §1
# [7] = tested on: PXR homodimer (NR concentration 270 nM)
# Procedure, shortened: as §1
# [8] = tested on: RARa:RXR (NR concentration 270 nM, RXRa partner concentration 90 nM)
# Procedure, shortened: as §1
# [9] = tested on: RARa homodimer (NR concentration 270 nM)
# Procedure, shortened: as §1
# [10] = tested on: RARb:RXRa (NR concentration 270 nM, RXRa partner concentration 90 nM)
# Procedure, shortened: as §1
Sequence,PBM binding z-score [1],PBM binding z-score [2],PBM binding z-score [3],PBM binding z-score [4],PBM binding z-score [5],PBM binding z-score [6],PBM binding z-score [7],PBM binding z-score [8],PBM binding z-score [9],PBM binding z-score [10]
CCAGACGGGTGAGAAGGTAACTCAGCCTCGATTA,0.114,0.156,-1.55,-1.37,0.298,-0.708,-0.553,-0.463,-0.518,-0.128
TCTTGTAGATCAAGCAGGTTAAGATAGCCTGAGT,1.74,0.733,0.115,0.351,0.386,0.406,-0.159,0.668,-0.0619,0.309
TAGCCCAGGTCATTCAGGGGCCAGTATAGAAAGC,0.643,2.16,-0.0273,0.498,2.32,3.28,0.378,3.94,0.0689,3.67
GCTTGTACATCAAGGTTAAGAAAGACTAAGCTAA,-0.0633,0.772,0.219,-0.0385,0.116,0.266,-0.152,0.856,0.262,0.882
TAGCCTAGGTCCTGCGGGCCAGTATAGTGTCGGC,-1.61,-0.181,-1.11,-0.969,-1.72,-0.971,-1.03,-0.898,-1.52,-0.954
CCTACTGGGACAAGGTCATTGATCAGTCAAAGCA,3.79,4.66,-0.0252,-0.0828,2.28,3.8,1.59,3.89,0.375,3.26
GCTAGTTGGTCAGTAAAAGGTCAGACACCGGTCG,0.754,1.67,-0.192,0.136,3.21,3.35,0.554,4.17,0.966,3.71
TCATATGGGTAATACAGGTGAAAGTCGGCATCTA,3.38,2.88,1.3,0.765,0.704,0.281,-0.317,0.653,0.182,0.214
CCTACTGGGCCGTCAGGTCATTGATATCAACGTT,1.17,2.14,-0.782,-0.667,0.741,1.33,0.502,1.53,0.0542,1.66
CCTTACGGGTCAAGGTTTTAGCACGGGTGGTACG,2.52,3.36,0.173,-0.72,2.55,2.95,-0.244,4.13,0.944,4.2
CCGACTGGGCCAGAAAGGTTACCATACCATCCGG,0.593,0.483,-0.91,-1.13,0.203,0.831,-0.302,1.83,-0.242,1.47
CAAACTTGGTCACCGGAAGGTCAAAGTCCGCATG,2.35,3.45,0.726,1.15,2.58,4.26,1.08,4.78,0.786,3.77
CCTACTGGGCCAAGGCCATTGATCAGTCAAAGCA,2.95,2.89,-0.753,-1.61,0.0949,-0.456,-0.233,-0.557,-0.85,0.554
ATACCAAGGTGATCGTGAGGTCGGTGATACTAAC,0.199,1.12,-0.398,0.469,0.85,0.944,0.32,0.998,0.866,1.11
GCTAGCAGGCCATTTGGGACACTCAATGACGGGC,0.822,0.411,-0.432,-0.76,-1.04,-0.714,-0.736,-0.559,-0.547,-0.00778
CTCGAAAGGTCGTGCTCACGTGAGTATACCAAAC,0.85,1.55,0.551,0.796,1.35,2.86,-0.121,3.31,-0.039,3.92
ATCGAAAGGTCGTGAGGTGAGTAGACAGAAAGGC,0.467,2.39,0.658,0.706,1.44,3.07,0.328,4.15,0.372,3.9
CGTCCAAGATCAATGCTAGGTCAGTGAAAGCATT,0.0283,0.44,-0.261,0.071,0.835,0.204,0.467,0.725,0.103,1.7
ACTCGGAAGACAAAGGTCAGAGCTACGCCAGTGA,0.385,1.77,0.488,-0.549,2.44,3.25,0.247,3.84,0.864,4.07
CGTCTAAGGTCAGAGAGGTCAGTGAATGCCGAGT,3.8,3.69,0.924,-0.453,4.52,6.51,12,5.99,1.28,5.56
ACTATTAGTTGAGAAGAGGGCAACCGATAGGTTG,0.072,0.463,1.02,0.853,0.882,0.779,0.445,0.623,1.19,1.32
AATACAGGGTCACAAGGCCAGAGTAGGTACGAAT,3.6,5.38,1.96,1.5,1.69,4.03,0.719,4.97,1.18,4.6
CCGACTGAGGCAAAGGTTACCATACTCAGTACGA,0.849,2.47,-0.356,-0.203,1.16,1.56,0.0581,2.31,0.408,1.78
CGTCCAAGTTCAGAGAGGTCAGTGAATGCCGAGT,0.453,0.71,-0.268,-0.219,4.09,6.4,13,3.9,1.51,4.09

Sequence,PBM binding z-score [1],PBM binding z-score [2],PBM binding z-score [3],PBM binding z-score [4],PBM binding z-score [5],PBM binding z-score [6],PBM binding z-score [7],PBM binding z-score [8],PBM binding z-score [9],PBM binding z-score [10]
ATAGAAAGGTCGAGGTGAGTATAGAGAAAGGGAA,0.449,1.99,1.74,0.872,2.34,2.55,0.613,3.6,1.71,4
GCTGATAGGTCAGGTTGGTCAGCTAACGGGTACG,1.74,1.49,-0.568,-0.567,1.32,1.25,-0.432,2.23,-0.0849,3.8
CCTAGCAGGCCAATTTGGGTCACTCAAGGCTTGA,2.7,2.91,-1.03,-1.39,0.323,1.12,-0.236,1.52,-0.55,1.29
GCGACAGGGGCATCAGCAGGTTACCATAACTTAA,0.0717,-0.102,-1.02,-1.18,0.4,0.643,0.0793,1.08,-0.68,1.27
ATCTCTAGGTAAAAGTTCAGTGTATCCCGAGGAT,2.32,3.71,1.69,1.72,1.66,2.25,2.23,1.53,1.59,2.5
TTACCAAGGTGAAGGTCGTAGATCCCTCTGTAGA,1.02,3.32,-0.72,-0.483,-0.867,0.858,-0.255,1.4,-0.36,2.01
GCTGCTAGGTCTGGTTGGTCAGCTAACGGGTACG,-0.0168,-0.444,-1.29,-0.941,-0.461,-0.762,-0.661,-0.909,-0.893,0.00464
CCAGACAGGTGAAAGGTAACTAAGTCTGGTACGC,1.58,2.54,-0.18,-0.253,0.909,0.819,0.101,1.81,0.324,1.14
ATCGAAAGGTCGAGGTGAGTTTAGAGAAAGGGAA,0.367,2.26,0.969,0.594,1.7,5.04,1.12,3.71,0.68,4.26
TCTTATAGATCAAAGGTTAAGAAAGCCGAAGCCT,2.07,3.14,0.659,0.755,2.4,2.41,0.154,3.82,0.262,2.06
CGAACTAGGTCTGAACAGGACAGTGAAGGATGAT,1.88,0.996,-0.255,-0.111,-0.44,-0.688,-0.469,-0.635,-0.454,-0.192
AGAATGAGGTGATTAAGATCAGGGAATTGCGGTC,2.96,2.25,0.816,-0.56,-0.484,-0.0501,-0.416,0.0955,-0.457,0.268
TCTAGTTGGGCACGGAGGTCACACACGACGGGTA,1.69,2.93,1.02,-0.0176,2.73,3.91,0.835,4.24,0.793,3.36
ATATGTAGGTTATGGGTCATTCAGGTTGGTTCGC,7.25,7.26,2.55,1.93,3.33,4,1.51,3.63,2.31,2.52
CAGCCTAGGTCAGGGCCAGCATAGGAGGAACGTT,1.28,1.44,-0.858,-1.51,0.398,0.0493,-0.664,0.806,-0.366,3.37
CGTCAAAGTTCAACTAAGGTAAGGTAAAGCACGC,0.313,2.23,0.694,0.769,2.56,5.25,3.24,4.42,1.63,5.2
GCATATAGGTAATACAAGGTGAGAGTCCGATTGT,4.28,3.14,1.33,0.73,0.397,0.114,0.184,1.59,0.608,0.335
CCGACTGGAGCAGAAAGGTTACCATACCATCCGG,0.54,0.511,-0.716,-0.66,0.708,1.02,-0.102,2.11,-0.788,1.52
TCAGACATGTGAAGGTAACTCAGGTACGCAGTCG,1.82,-0.0574,0.0996,0.0128,-0.0995,0.383,-0.196,0.493,0.114,0.199
TCTAGTTGGTCACGGAGGTCATACACGACGGGTA,2.41,3.69,1.98,1.06,2.96,4.57,2.33,4.38,1.78,3.59
CAAACTAGGTCACCGGAAGTTCAAAGTCCGCATG,8.47,9.21,5.32,4.81,7.04,6.19,6.26,5.86,1.72,4.85
GCGACTGGGGCAACAGCAGGTTACCATAACTTAA,4.72,3.85,-0.661,-0.485,0.0811,0.146,-0.288,0.56,-0.561,1.02
ATCGAAAGGTCGGCGAGGTGAGTATACACCGTTT,-0.166,1.39,0.74,0.0118,0.989,2.25,-0.157,2.77,-0.0319,3.5
GCATATAGGTAATACAAGGGGAAAGTCCGATTGT,4.01,2.14,0.831,0.956,0.379,-0.118,0.0351,0.489,0.339,-0.122
